Laboratory results from PubChem BioAssay (NCI).
This is part of a sample that, as a whole, favours compounds with a hit. Of some 79,000 tested, about 15% had one in any assay. Values without a mark were called inactive. Activity calls are given as the source filed them. Rule as the data show it: active = growth inhibition above about 70%; inactive = the rest.

How the values were obtained:
[1] = NCI Yeast Anticancer Drug Screen. Data for the rad50 strain (AID 155);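 also: 0% = growth of vehicle-only cultures of the same strain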; details: S. cerevisiae rad50 strain growth inhibition, hits give high values
Procedure, shortened: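 Genetically altered yeast (DNA repair pathway); compound treatment; growth inhibition vs vehicle ctrl.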

[2] = NCI Yeast Anticancer Drug Screen. Data for the mec2-1 strain (AID 157); details: S. cerevisiae mec2-1 strain, hits give high values
Procedure, shortened: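 Readout is yeast growth inhibition, normalised to vehicle-treated controls, in the mec2-1 strain exposed to compound.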

[3] = NCI Yeast Anticancer Drug Screen. Data for the sgs1 mgt1 strain (AID 161);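 also: 0% = growth of cultures given vehicle only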; details: S. cerevisiae sgs1 mgt1 strain, hits give high values
Procedure, shortened: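 This yeast growth screen uses a strain with defined DNA-repair lesions; compound-treated growth is compared with vehicle-treated growth.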

[4] = NCI Yeast Anticancer Drug Screen. Data for the cln2 rad14 strain (AID 165);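 also: 0% = growth equal to vehicle treated cultures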; details: S. cerevisiae cln2 rad14 strain, hits give high values
Procedure, shortened: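 Relative to vehicle controls, growth inhibition of compound-treated cln2 rad14 yeast was recorded.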

[5] = NCI Yeast Anticancer Drug Screen. Data for the bub3 strain (AID 167); details: S. cerevisiae bub3 mutant strain, hits give high values
Procedure, shortened: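 Yeast carrying a defined mutation is treated with each compound, and growth is compared with that of vehicle-exposed cells to give inhibition.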

[6] = NCI Yeast Anticancer Drug Screen. Data for the mlh1 rad18 strain (AID 175); details: S. cerevisiae mlh1 rad18 strain growth inhibition, hits give high values
Procedure, shortened: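 Test agents were incubated with a yeast strain of defined genotype (DNA damage repair defect). Inhibition of growth was derived by comparison with vehicle-exposed cultures.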

[7] = at 5.0 µM (retest, dose inferred, filed as 0.5)
[8] = at 50.0 µM (retest, dose inferred, filed as 5.0)

Row | Structure (SMILES) | growth inhibition [1, 7] | growth inhibition [1, 8] | growth inhibition ([1]; at 50.0 µM) | growth inhibition [2, 7] [%] | growth inhibition [2, 8] | growth inhibition ([2]; at 50.0 µM) | growth inhibition [3, 7] [%] | growth inhibition [3, 8] | growth inhibition ([3]; at 50.0 µM) | growth inhibition [4, 7] [%] | growth inhibition [4, 8] | growth inhibition ([4]; at 50.0 µM) | growth inhibition [5, 7] [%] | growth inhibition [5, 8] | growth inhibition ([5]; at 50.0 µM) | growth inhibition [6, 7] | growth inhibition [6, 8] | growth inhibition ([6]; at 50.0 µM)
1 | O=C(CC(=O)c1ccccc1)CC(O)(c1ccccc1)c1ccccc1 | 30% | 90% (active) | 84.9% (active) | 32 | 94% (active) | 89.1% (active) | 26 | 89% (active) | 89.7% (active) | 27 | 72% (active) | 87.6% (active) | 42 | 94% (active) | 87.9% (active) | 42% | 88% (active) | 86.5% (active)
2 | c1ccc2c(c1)ccc1c2ccc2sc3ccccc3[n+]21 | 71% (active) | 94% (active) | 92.3% (active) | 53 | 96% (active) | 53.9% | 59 | 93% (active) | 91.2% (active) | 62 | 92% (active) | 69.8% | 54 | 92% (active) | 73.5% (active) | 75% (active) | 96% (active) | 91.3% (active)
3 | N#CC(C(=O)CCCC(=O)Nc1cccc([N+](=O)[O-])c1)c1cccc2ccccc12 (stereo not given) | 8% | 10% | 32.5% | 18 | 3% | 22.1% | 8 | 7% | 17.1% | 4 | 11% | 22.6% | 4 | 2% | 6.2% | 5% | 18% | 31.2%
4 | Clc1ccc2nc3ccccc3nc2c1 | -31% | 96% (active) | 94.7% (active) | 26 | 67% | 86.8% (active) | -5 | 81% (active) | 79.6% (active) | -9 | 79% (active) | 80.7% (active) | 21 | 78% (active) | 92.3% (active) | -4% | 94% (active) | 93.8% (active)
5 | Nc1ccccc1SC(/C=C/NNC1=NC(c2ccccc2)C(c2ccccc2)=NN1)c1ccccc1 (stereo not given) | 43% | 43% | 93% (active) | 7 | 7% | 93% (active) | 19 | 19% | 91.5% (active) | 29 | 29% | 91.7% (active) | 30 | 30% | 93.3% (active) | 11% | 11% | 91.8% (active)
6 | OCCN1COc2cc3c(cc2C1)OCN(CCO)C3 | 1% | 11% | 17.4% | -4 | 1% | -4.9% | -1 | 14% | 13.2% | 3 | -5% | 42.9% | 1 | -3% | -6.35% | -5% | 10% | 16.2%
7 | O=[N+]([O-])c1ccc(C2=C[P+](c3ccccc3)(c3ccccc3)C=C(c3ccccc3)O2)cc1 | 29% | 97% (active) | 91% (active) | 21 | 98% (active) | 90.4% (active) | 18 | 99% (active) | 85.2% (active) | 30 | 98% (active) | 86.4% (active) | 45 | 98% (active) | 92.2% (active) | 22% | 97% (active) | 92.2% (active)
8 | CN1CCC(/C=C/c2cccc3ccccc23)CN1 (stereo not given) (tested in a mixture with another compound) | 1% | 93% (active) | 71.5% (active) | 18 | 71% (active) | 71.3% (active) | -1 | 91% (active) | 79.3% (active) | 3 | 27% | 23.2% | -4 | 52% | 35.9% | -1% | 95% (active) | 81.3% (active)
9 | Clc1ncccc1-n1cccc1/C=N\N=C/c1cccn1-c1cccnc1Cl | 5% | 98% (active) | 7.25% | 5 | 98% (active) | 6.3% | 8 | 94% (active) | -10.6% | 4 | 93% (active) | 30.4% | 6 | 97% (active) | -4.95% | -1% | 99% (active) | 21.7%
10 | CCOC(=O)c1c(N2CCCC2)nsc1Nc1ccc(F)cc1 | -3% | 90% (active) | 91.8% (active) | -1 | 93% (active) | 87.2% (active) | 13 | 90% (active) | 92% (active) | 2 | 75% (active) | 45% | 1 | 92% (active) | 94.8% (active) | -2% | 88% (active) | 93.5% (active)
